Here are results for 35 compounds from PubChem BioAssay (NCI).

Compounds without any hit were thinned out: in the full panel of roughly 83,000, 20% have a hit.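 Cells were grown in 96-well plates and exposed to the test compound at a single concentration for 48 hours; results are reported as percent growth, with values below 10 considered active.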 Unmarked numbers belong to inactive results. The source made the active and inactive calls.

In this test the test system is NCI-H460 lung. The test can be described thus: NCI-60 one-dose screen, 48 h (100 = growth as untreated, 0 = no growth, -100 = all killed). Particulars: 10 µM unless noted.
On to `COc1cc(Cn2ncc3ccc(NC(=O)c4cc5ccccc5oc4=N)cc32)cc(OC)c1OC`, for which the growth is 91%.
In the case of `N=C1C(c2nc(-c3ccc(Br)cc3)cs2)=C(O)CN1Cc1cccnc1` it was 66.7%; in that of `COc1ccc(/C=C/c2c(C(=O)/C=C/c3cccs3)c(C)nc3ccccc23)cc1`, 83.6%.
In the case of `N#C/C(=C\c1ccc(Br)cc1)n1nnc2cc(F)c(F)cc21` it was 30.5%; in that of `C[C@@H]1N=C(c2ccc3ccccc3n2)Nc2nc3ccccn3c2C1=O`, 97.2%.
The figure for `CCCCc1ccc(Nc2ccc(Nc3ccc(CCCC)cc3S(=O)(=O)O)c3c2C(=O)c2ccccc2C3=O)c(S(=O)(=O)O)c1` is 104%; for `COc1ccc(OC)c2c1[nH]c(=O)c1c3ncccc3cn21` it is -3.99% (active).
For `COc1ccc(NC(=O)CSc2nc(C)c(C(C)=O)n2-c2ccc(Cl)cc2)cc1`, the growth is 102%.
Consider `COc1cccc(-c2nn(-c3ccccc3)cc2-c2ccnc(NCCNC(=O)Nc3cccc(C(F)(F)F)c3)c2)c1`, for which the growth was 7.98% (active).
The figure for `O=C(NCCCNc1cc(-c2cn(-c3ccccc3)nc2-c2cccc(O)c2)ccn1)c1ccccc1` is 30.4%; for `Cc1cc(NCc2cc(Nc3ccnc4cc(Cl)ccc34)ccc2F)nc(N2CCCC2)n1` it is -51.7% (active).
The figure for `Oc1ccc(CN2CCC(N3CCOCC3)CC2)c2cccnc12` is 10.8%; for `CCN(CC)c1nc(SCC(=O)Nc2nc3ccc(C)cc3s2)nc(-c2ccccc2)c1C#N` it is 99.4%.
In the case of `Clc1cccc(Cl)c1C(Nc1nc2ccccc2s1)Nc1nc2ccccc2s1` it was 105%.
For the compound `C[C@H]1[C@H]2[C@H]3CC[C@@H]4[C@@]5(C)C/C(=C/c6cccnc6)C(=O)C(C)(C)[C@@H]5CC[C@@]4(C)[C@]3(C)CC[C@]23CO[C@]1(C)[C@@H](C(=O)/C=C\c1cccnc1)C3`, the growth was -45.3% (active).
In the case of `O=c1ccn2nc3ccccc3c2[nH]1` it was 109%.
As for `COc1ccccc1NC(=O)N/C(N)=N/c1nc2ccccc2s1`, the growth was 10.1%.
In the case of `COc1c(CCC[P+](c2ccccc2)(c2ccccc2)c2ccccc2)cc2c(c1OC)OCO2` it was 5.26% (active).
The figure for `COc1ccc(C(=O)Nn2c(NCC(=O)N3c4ccccc4Sc4ccccc43)nnc2-c2ccc(O)cc2)cc1` is 110%; for `COc1ccc(-c2nc3c(c(=O)n2C(C)=O)C(c2ccc(Cl)cc2)c2sc4c(Cl)cccc4c2O3)cc1` (stereo not given) it is -10.8% (active); for `Cc1nc2c(c(N3CCCc4ccccc43)n1)CCC2` it is 3.12% (active).
In the case of `CC1=C([Se]CC(OC(=O)CC[Se]c2ccccc2)C(=O)NCCCCCC(=O)OCc2ccccc2)C(=O)c2ccccc2C1=O` (stereo not given) it was 21.6%; in that of `Cc1cc(NCCCCNc2ccnc3cc(Cl)ccc23)nc(Nc2ccc(C(=O)N3CCCC3)cc2)n1`, 18.1%; in that of `Cc1ccc(N(C(=O)CCc2c[nH]c3ccccc23)[C@H](C(=O)Nc2ccc(Cl)cc2)c2cccc([N+](=O)[O-])c2)cc1`, 98.2%.
As for `O=c1[nH]c2ccccc2n1C1CCN(CCOc2ccccc2)CC1`, the growth was 94%.
Take `c1ccc2c(c1)nc(CN1CCOCC1)n1cc(N3CCCC3)nc21`: the growth was 117%.
In the case of `CC/C=C1/C(=O)C=C[C@@H]1C/C=C\CCCC(=O)O` it was 97.1%; in that of `COC(=O)[C@]12CC[C@@H](C)[C@H](C)[C@@H]1C1=CC[C@@H]3[C@@]4(C)C(C=O)=C[C@@](C)(COS(C)(=O)=O)C4[C@H](O)C[C@@]3(C)[C@]1(C)CC2` (stereo not given in full), -58.2% (active).
In the case of `CCCCCCCCn1ccc2cc(NC(=O)Cn3cc(CN4CCCC4)nn3)ccc21` it was -64.5% (active); in that of `CCCCCCCOc1c(OC)cc(C2CC(=O)Nc3c2c(C)nn3-c2nc3ccccc3[nH]2)cc1OC` (stereo not given), -26.8% (active); in that of `COc1cc(-c2nc(N3CCN(C)CC3)c3ccccc3n2)cc(OC)c1OC`, 84.5%.
In the case of `CCC(CO)Nc1nc2ccc(Cl)cc2c2ccccc12` (stereo not given) it was 25.1%.
In the case of `NS(=O)(=O)c1ccc(-n2nc(C(=O)N/N=C\c3ccc(F)cc3)cc2-c2ccc(Cl)cc2)cc1`, the growth is 99.4%.
In the case of `O=S(=O)(NCCCNc1cc(-c2c(-c3cccc(O)c3)nc3sccn23)ccn1)c1cccc(Cl)c1` it was 47.3%; in that of `CC(=O)n1c(-c2ccc(Cl)cc2)nc2c(c1=O)C(c1ccc(Cl)cc1)c1sc3c(Cl)cccc3c1O2` (stereo not given), -30.4% (active).
